From PubChem BioAssay (NCI)
This is part of a sample that, as a whole, favours compounds with a hit. Of some 83,000 tested, about 20% had one in any assay.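 Note: values are percent growth. 100 is the growth of untreated cells, values between 100 and 0 indicate rising inhibition; between -100 and 0 indicates cell death.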 A number with no mark means an inactive call. The source made the active and inactive calls. The calls were made as follows: active = growth percent below 10; inactive = the rest.

Experiments:
Assay in all cases: NCI-60 one-dose screen, 48 h (100 = growth as untreated, 0 = no growth, -100 = all killed)
Conditions in all cases: 10 µM unless noted
T-47D breast = tested on: T-47D breast
BT-549 breast = tested on: BT-549 breast
MDA-MB-435 melanoma = tested on: MDA-MB-435 melanoma
SW-620 colon = tested on: SW-620 colon
MCF7 breast = tested on: MCF7 breast
HCT-116 colon = tested on: HCT-116 colon
KM12 colon = tested on: KM12 colon
HCC-2998 colon = tested on: HCC-2998 colon

SMILES | growth (T-47D breast) | growth (BT-549 breast) | growth (MDA-MB-435 melanoma) | growth (SW-620 colon) | growth (MCF7 breast) | growth (HCT-116 colon) | growth (KM12 colon) | growth (HCC-2998 colon) [%]
C=CCn1c(SCC(=O)Nc2cccc(C(=O)/C=C/c3ccccc3)c2)nc2ccccc2c1=O | 78.4% | 107% | 82.9% | 12.2% | 18.3% | -3.91% (active) | 57.5% | 
Clc1ccc(-c2csc(Nc3cccc(Nc4csc(-c5ccc(Cl)cc5)n4)c3)n2)cc1 | 26.8% | 112% | 88.6% | 86.6% | 60.7% | 67.2% | 67.6% | 
CCOC(=O)CC(=O)CSC1=NC2C(NN1)N(C)C(=O)N2C (configuration not stated) | 31.8% | 101% | 94.6% | 75.8% | 10.9% | 9.01% (active) | 101% | 
C#C[C@]1(O)CC[C@H]2[C@@H]3CC=C4c5sc(-c6ccc(OC)cc6)nc5CC[C@]4(C)[C@H]3CC[C@@]21C | 73.6% | 47% |  | 51.3% | 27.6% | 59.9% | 60% | 90.1
O=C(NNc1nc2cc(F)ccc2n2cncc12)c1cnccn1 | 33.7% | 55% |  | 24.5% | 14.8% | 23% | 20.8% | 19.9
O=C1c2c(c3c4cccnc4[nH]c3c3ccc4ccccc4c23)C(=O)N1CCN1CCNCC1 | 99.2% | 102% | 89.9% | 55.9% | 27.8% | 36.6% | 73.6% | 
CC1OC(O[C@@H]2[C@H](O)C(CO)OC(O[C@H]3COC(O[C@H]4CC[C@]5(C)[C@H]6CC[C@]78OC[C@@]9(CCC(C)(C)C[C@H]97)[C@H](O)C[C@@]8(C)[C@]6(C)CC[C@H]5C4(C)C)[C@@H](OC4OC(CO)[C@@H](O)[C@@H](O)[C@@H]4O)[C@@H]3O)[C@H]2OC2OC[C@@H](O)[C@@H](O)[C@@H]2O)[C@@H](O)[C@@H](O)[C@H]1O (some centres not stated) | -54.6% (active) | -69.2% (active) | -82.8% (active) | -75.9% (active) | -55.9% (active) | -80.1% (active) | -51.9% (active) | 
CC1COc2c(N3CCN(C)CC3)c(F)cc3c(=O)c(C(=O)N/N=C/c4cc[nH]c4)cn1c23 (configuration not stated) | 47.2% | 59.5% | 12.2% | -46.4% (active) | -5.35% (active) | -80.1% (active) | 46.4% | 
C[C@H]1[C@H](C)CC[C@]2(COC(=O)c3cccnc3)CC[C@]3(C)C(=CC[C@@H]4[C@@]5(C)CCCNC(C)(C)[C@@H]5CC[C@]43C)[C@H]12 | 61% | 76.5% | 68.5% | 39.1% | 67.3% | 33.5% | 68.9% | 
COc1cc(/C=C/C(=O)c2ccc(NC(=O)COc3cccc4cccnc34)cc2)cc(OC)c1OC | 90.2% | 81.7% | 88.3% | 69.8% | 20.6% | 23.9% | 85.8% | 
CC[C@@](C)(NC(=O)C(C)(C)NC(=O)[C@@H](NC(=O)[C@@H]1CCCN1C(=O)C(C)(C)NC(=O)[C@H](CC(C)C)NC(=O)CNC(=O)C(C)(C)NC(=O)[C@@H](NC(=O)C(C)(C)NC(=O)[C@H](CCC(N)=O)NC(=O)[C@H](C)NC(=O)C(C)(C)NC(=O)[C@H](C)NC(=O)C(C)(C)NC(=O)[C@@H]1CCCN1C(=O)C(C)(C)NC(C)=O)C(C)C)C(C)C)C(=O)N[C@@H](CCC(N)=O)C(=O)N[C@@H](CCC(N)=O)C(=O)N[C@H](CO)Cc1ccccc1 | 0.666% [4.25 µM] (active) | -50.2% [4.25 µM] (active) | 4.98% [4.25 µM] (active) | 54.9% [4.25 µM] | 9.62% [4.25 µM] (active) | 27.8% [4.25 µM] | 29.5% [4.25 µM] | 
CN1CCN(c2nc(-c3csc(-c4ccncc4)n3)cc3ccccc23)CC1 | 55.9% | 83.5% | 56.2% | 74.2% | 67.8% | 25.4% | 62.6% | 
C=C1C(=O)O[C@@H]2/C=C(/C)C3=CC(=O)[C@@](C)(C[C@H](OC(=O)/C(C)=C\C)[C@@H]12)O3 | -17.4% (active) | 27.9% | -59% (active) | -28.7% (active) | 13.2% | -53.3% (active) | 28.2% | 
CCNC(=O)Oc1ccc(/C(=C(/C)c2ccccc2)c2ccc(OCCN3CCCC3)cc2)cc1 | 51.8% | 70.4% | 81.6% | 80.3% | 26.9% | 38.3% | 81.8% | 
CS(=O)(=O)c1ccc(-c2nn(-c3ccccc3)cc2/C=C/C(=O)c2ccc(Br)cc2)cc1 | 87.8% | 105% |  | 86.9% | 50.2% | 73.2% | 80% | 105
CCCC(=O)NC(c1cccnc1)c1ccc2c(C)ccnc2c1O (configuration not stated) | 20.7% | 26.2% | 30.6% | 28.6% | -2.74% (active) | 16.7% | 20% | 

SMILES | growth (T-47D breast) | growth (BT-549 breast) | growth (MDA-MB-435 melanoma) | growth (SW-620 colon) | growth (MCF7 breast) | growth (HCT-116 colon) | growth (KM12 colon) | growth (HCC-2998 colon) [%]
Oc1ccc(CSc2nnc(-c3ccc(Oc4ccccc4)cc3)n2-c2ccccc2)c2cccnc12 | 4.84% (active) | 21.7% | 13.7% | 12.8% | 4.86% (active) | 14.5% | 17.7% | 
N#Cc1ccc(S(=O)(=O)Nc2ccc(-c3cnc(N)[nH]3)cc2)cc1 | 101% | 107% | 108% | 102% | 90.7% | 107% | 103% | 
O=C(NNc1nc2cc(F)c(F)cc2n2cccc12)c1ncccn1 | 14.8% | 36.8% | 26.1% | 26.4% | 16.9% | 31.2% | 25.6% | 
C=C1C(=O)O[C@@H]2C[C@@H](C)/C=C\C(=O)[C@](C)(OC(C)=O)C[C@H](OC(=O)/C(C)=C\C)[C@@H]12 | -72.8% (active) | -9.56% (active) | -53.4% (active) | -29.5% (active) | 11.2% | -70.3% (active) | 11.9% | 
Cc1ccc(-c2cc(-c3ccc(N(C)C)cc3)n3c(n2)nc2ccccc23)cc1 | 6.32% (active) | 82.2% | 65.3% | 80.1% | 59.2% | 39.4% | 78.4% | 
CC1(C)CC[C@]2(C(=O)O)CC[C@]3(C)C(=CCC4[C@@]5(C)C[C@@H](O)[C@@H]6OC(c7cccc([N+](=O)[O-])c7)OC[C@@]6(C)C5CC[C@]43C)C2C1 (some centres not stated) | 93.1% | 77.3% | 85.5% | 73.7% | 74.4% | 49.5% | 46.1% | 
O=[N+]([O-])c1ccc(-c2nnc(SCc3ccc(O)c4ncccc34)o2)cc1 | 9.66% (active) | 27.4% | 19% | 20.5% | 6.95% (active) | 12.7% | 13.8% | 
O=C(CCCCCCN1CC(=O)N2[C@@H](c3cccc(Cl)c3)c3[nH]c4ccccc4c3C[C@H]2C1=O)NO | 19.6% | 82.7% | 31.2% | 26.3% | 38% | 14.8% | 54.9% | 
COC[C@]12CC[C@@H](C)[C@H](C)[C@H]1C1=CC[C@@H]3[C@@]4(C)CCCNC(C)(C)[C@@H]4CC[C@@]3(C)[C@]1(C)CC2 | 39.8% | 66.1% | 9.61% (active) | -42.1% (active) | -33.2% (active) | 5.39% (active) | 19.3% | 
COc1cc(O)c2c(c1)/C=C/C[C@H](O)[C@H](O)C(=O)/C=C\C[C@H](C)OC2=O | -1.9% (active) | -29.2% (active) | -15.4% (active) | -9.76% (active) | 0.782% (active) | -16.3% (active) | 19.1% | 
CCOc1c(C#N)c(Nc2ccc(S(N)(=O)=O)cc2)c(C#N)c2nnc(C)n12 | 104% | 97.6% | 108% | 108% | 97.2% | 116% | 103% | 
CC1OC(O[C@@H]2C(O)C(CO)OC(O[C@H]3COC(O[C@H]4CC[C@]5(C)[C@H]6CC[C@]78OC[C@@]9(CC[C@](C)(C=O)C[C@H]97)[C@H](O)C[C@@]8(C)[C@]6(C)CC[C@H]5C4(C)C)[C@@H](OC4OC(CO)[C@@H](O)[C@@H](O)[C@@H]4O)[C@@H]3O)[C@H]2OC2OC[C@@H](O)[C@@H](O)[C@@H]2O)[C@@H](O)[C@@H](O)[C@H]1O (some centres not stated) | 53.1% | -56.9% (active) | -55.1% (active) | 10% | 11% | -65.9% (active) | 23.7% | 
CCN1C(=O)N(CC)C2SC(N/N=C/c3cccs3)=NC21 (configuration not stated) | 68.8% | -40% (active) | -31.7% (active) | 19.8% | 17.3% | 3.01% (active) | 6.21% (active) | 
O=C(N/N=C\c1ccc(Cl)cc1)c1ccc2nc(-c3ccc(Br)cc3)[nH]c2c1 | 0.0838% (active) | 97.7% | 3.54% (active) | -49.3% (active) | -33.2% (active) | -86.8% (active) | -23.2% (active) | 
N#C/C(=C\c1ccc(N2CCCCC2)cc1)C(=O)Nc1sc2c(c1C#N)CCC2 | 97.7% | 108% | 90% | 100% | 87.3% | 89.8% | 96.5% | 
